# Screens (PubChem BioAssay)
# RGS16-Gao HTS = modulators of RGS16 binding to Galphao, primary screen, biochemical, human proteins, multiplexed bead flow cytometry; Regulator of G-protein signaling 16 (Homo sapiens) + Guanine nucleotide-binding protein …; bead-based flow cytometry RGS16-Galphao binding, fluorescence; actives lie on both sides; binding response (% of control), % at 10 µM; 220,000 tested, 0.38% active; AID 1441, 2008;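 also: Galphao activated by GDP with aluminum fluoride before binding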
# Avidin bead fluor = green autofluorescence of compounds with avidin beads – biophysical, 488/530 nm, flow cytometry, artefact control, profiling panel; compound fluorescence 488/530 nm; hits give high values; fluorescence (KMESF) at 10 µM; 220,000 tested, 0.38% active; AID 1775, 2009; in the data active = fluorescence above about 47
# RGS7-Gao = RGS7-Galphao binding modulators, primary screen, biochemical, multiplexed bead flow cytometry. Guanine nucleotide-binding protein G(o) subunit alpha (Homo sapiens), P09471. actives lie on both sides. binding response (% of control), % at 10 µM. 220,000 tested, 0.35% active. AID 1439, 2008; in the data active = binding response below about 49% or above about 150%; inconclusive = no clear call, values can overlap the other calls; inactive = in between;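 also: fluorescent Galphao held in activated GDP-AlF4 state binding bead-coupled RGS7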
# Target sequence (P09471 whole entry, looked up): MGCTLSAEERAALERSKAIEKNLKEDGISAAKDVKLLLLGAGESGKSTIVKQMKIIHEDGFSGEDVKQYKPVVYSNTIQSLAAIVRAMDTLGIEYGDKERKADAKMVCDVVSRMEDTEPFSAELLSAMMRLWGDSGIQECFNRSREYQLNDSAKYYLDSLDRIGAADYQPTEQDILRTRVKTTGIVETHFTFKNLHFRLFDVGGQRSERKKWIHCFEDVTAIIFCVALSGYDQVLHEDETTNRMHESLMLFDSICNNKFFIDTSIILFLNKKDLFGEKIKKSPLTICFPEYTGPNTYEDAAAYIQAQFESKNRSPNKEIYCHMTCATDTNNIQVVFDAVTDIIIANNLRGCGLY
# RGS8-Gao = RGS8-Galphao binding modulators, primary screen, biochemical, multiplexed bead flow cytometry; Guanine nucleotide-binding protein G(o) subunit alpha (Homo sapiens), P09471; actives lie on both sides; response (percent of control binding), % at 10 µM; 220,000 tested, 0.34% active; in the data active = response below about 60% or above about 140%; inactive = in between;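 also: Galphao activated as the GDP aluminium fluoride complex binding bead-coupled RGS8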
# GSH bead fluor = compound fluorescence on glutathione beads, profiling panel, artefact control, biophysical, 488/530 nm, flow cytometry | GSH beads flow cytometry, compound fluorescence 488/530 nm; hits give high values | fluorescence (KMESF) at 10 µM | 190,000 tested, 0.25% active; in the data active = fluorescence above about 89;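 also: glutathione beads carrying GST-tagged Bcl family fusion proteins plus one bare bead set; values are compound well signal with DMSO vehicle wells as background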
# RGS4-Gao reg = modulators of RGS4 binding to Galphao, primary screen, biochemical, multiplexed bead flow cytometry | binding response (% of control), % at 10 µM | AID 1415, 2008 | actives lie on both sides | 220,000 tested, 0.33% active | Guanine nucleotide-binding protein G(o) subunit alpha (Homo sapiens), P09471; in the data active = binding response below about 49% or above about 150%; inactive = in between;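 also: fluorescent Galphao activated with aluminum fluoride binding bead-coupled RGS4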
# RGS-Gao = modulators of RGS–Galpha-o binding, primary screen, biochemical, multiplexed beads, flow cytometry, RGS4/7/8/16/19 | shares compounds with RGS16-Gao HTS | multiplexed bead flow cytometry | RGS4–Galpha-o binding response, % at 10 µM | 1,600 tested, 99% active | AID 1504, 2009;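 also: fluorescently labeled Galpha-o bound to GDP with aluminium fluoride binding biotinylated RGS beads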
# Target sequence (P09471 whole entry, looked up): as above
# Target sequence (P49798 whole entry, looked up): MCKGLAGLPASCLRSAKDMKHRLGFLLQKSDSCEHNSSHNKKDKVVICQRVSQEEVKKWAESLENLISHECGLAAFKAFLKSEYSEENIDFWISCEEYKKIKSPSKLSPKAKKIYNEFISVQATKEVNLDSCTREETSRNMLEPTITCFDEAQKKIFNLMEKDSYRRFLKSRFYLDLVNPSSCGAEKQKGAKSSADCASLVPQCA
# Biotin-avidin = disruption of biotin probe capture by avidin, counter-screen for RGS protein interaction modulators, biochemical, flow cytometry, bead-based. shares compounds with RGS16-Gao HTS. streptavidin beads, fluorescein-biotin binding. inhibition, % at 10 µM. 1,700 tested, under 10 active;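 active = inhibition above 50%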;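 also: median green fluorescence of gated singlet beads compared with DMSO control wells; 0% = DMSO wells and 100% = complete loss of bead fluorescence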
# RGS8-Gao single = RGS8-Galphao binding modulators, confirmation, biochemical, multiplexed bead flow cytometry, single concentration | bead-based flow cytometry RGS8-Galphao binding, fluorescence; actives lie on both sides | shares compounds with RGS16-Gao HTS | 1,700 tested, 3% active | AID 1836, 2009 | binding response (% of control), % at 10 µM; in the data active = binding response below about 72% or above about 130%; inactive = in between;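 also: Galphao activated as GDP AlF4 complex before binding bead RGS8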
# RGS7-Gao confirm = RGS7-Galphao binding modulators, confirmation, biochemical, multiplexed bead flow cytometry, single concentration; shares compounds with RGS16-Gao HTS; bead-based flow cytometry RGS7-Galphao binding; actives lie on both sides; response (percent of control binding), % at 10 µM; 1,700 tested, 7.8% active; AID 1837, 2009; in the data active = response below about 75% or above about 130%; inactive = in between;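 also: fluorescent Galphao activated with GDP and aluminum fluoride binding bead-coupled RGS7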
# RGS16-Gao conf = modulators of RGS16-Galphao protein binding, confirmation, biochemical, single concentration, multiplexed bead flow cytometry. response (% of control binding), % at 10 µM. bead-based flow cytometry; actives lie on both sides. AID 1838, 2009. shares compounds with RGS16-Gao HTS. 1,700 tested, 4% active; in the data active = response below about 74% or above about 130%; inactive = in between;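 also: Galphao activated as the GDP aluminium fluoride complex binding bead-coupled RGS16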
# RGS4-Gao confirm = modulators of RGS4-Galphao protein binding, confirmation, biochemical, single concentration, multiplexed bead flow cytometry | shares compounds with RGS16-Gao HTS | actives lie on both sides | AID 1840, 2009 | binding response (% of control), % at 10 µM | 1,700 tested, 4% active; in the data active = binding response below about 74% or above about 130%; inactive = in between
# RGS19-Gao single = regulators of RGS19-Galphao binding, confirmation, biochemical, single point, multiplexed bead flow cytometry. shares compounds with RGS16-Gao HTS. bead-based flow cytometry RGS19-Galphao binding; actives lie on both sides. response (percent of control binding), % at 10 µM. 1,700 tested, 5% active; in the data active = response below about 50% or above about 160%; inactive = in between;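 also: 100% = no compound control and 0% = blank background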
# Starred values were filed as active, the others as inactive; ? = inconclusive; · = no result given; [ ] = dose if it differs, or a comment. Most compounds without a hit are left out; they make up all but 1.2% or so of the library. Unless noted, no rule for the calls is given here.
SMILES,RGS16-Gao HTS,Avidin bead fluor,RGS7-Gao,RGS8-Gao,GSH bead fluor,RGS4-Gao reg,RGS-Gao,Biotin-avidin,RGS8-Gao single,RGS7-Gao confirm,RGS16-Gao conf,RGS4-Gao confirm,RGS19-Gao single
O=C(Nc1ccccc1)c1cc2ccc3ccccc3c2s1,101,7,?,101,·,102,·,·,·,·,·,·,·
COc1cccc(C(=O)Nc2cccc3c2ccc2cccn23)c1,101,9,99,101,22,102,·,·,·,·,·,·,·
O=C(NCC1CCS(=O)(=O)C1)Oc1ccccc1 (configuration not stated),291*[activator],13,108,112,16,108,108*,1,102,106,103,104,96
CC(C)(C)NC(=O)COC(=O)CCC(=O)c1ccc(Cl)cc1,15*,5,22*,21*,23,25*,·,0,100,106,102,104,100
C/C(=N\O)C(C)Oc1ccc(Cl)cc1 (configuration not stated),105,20,101,102,13,102,·,·,·,·,·,·,·
Cc1cc(C)cc(OCC(=O)OCC(=O)Nc2c(C)n(C)n(-c3ccccc3)c2=O)c1,145,11,153*[activator],139,14,145,145*,1,103,100,101,102,98
Oc1c(Br)cc(Br)cc1/C=N/N1CCN(Cc2ccccc2)CC1,103,107*,172*[activator],101,17,112,112*,-1,104,101,105,102,100
COc1ccc2c(c1)Cc1sc(NC(=O)c3ccco3)nc1-2,42,3,46*,58*,20,53,53*,0,100,101,101,101,95
O=C1C2C3c4ccccc4C(c4ccccc43)C2C(=O)N1c1cccnc1 (configuration not stated),24*,7,86,73,11,88,88*,0,100,102,102,102,97
Cc1noc(C)c1COc1cccc(C(=O)NC(C)(C)C)c1,97,12,?,101,13,97,·,·,·,·,·,·,·
CC(NC(=O)c1ccc2nc[nH]c2c1)c1ccccc1 (configuration not stated),112,11,109,106,25,103,·,·,·,·,·,·,·
O=C(Cc1ccc(Cl)cc1)Oc1cccc2cccnc12,22*,6,82,66,24,79,79*,0,98,96,97,99,84
COc1ccc(C(=O)NC(=S)NNC(=O)CNC(=O)C2CCCCC2)cc1,106,10,100,100,13,101,·,·,·,·,·,·,·
COc1ccccc1N1CCN(C(=O)Cn2nc3n(C)c4ccccc4n3c(=O)c2=O)CC1,59,5,100,94,14,97,·,·,·,·,·,·,·
CCOc1ccccc1-c1c2cc(O)c(=O)cc-2oc2cc(O)c(O)cc12,47,4,42*,69,10,85,85*,-2,64*,50*,63*,82,40*
O=C(c1cnccn1)N(Cc1cccs1)C1(C(=O)NC2CCCCC2)CCCCC1,246*[activator],12,108,135,18,115,115*,2,98,67*,91,76,79
CCCN1C(=O)c2cccc3c(N4CCCCC4)ccc(c23)C1=O,18*,12,90,75,4,92,92*,1,100,103,100,103,99
CCn1c(SCc2cccc(C(F)(F)F)c2)nnc1-c1ccco1,21,11,42*,48*,23,46*,·,0,99,91,100,99,103
COCCCn1c(-c2ccc(Cl)cc2)n[nH]c1=S,·,·,·,·,33,·,·,2,99,109,96,101,99
FC(F)Sc1nc2ccccc2[nH]1,97,7,?,100,·,97,·,·,·,·,·,·,·
CC(C)N1CCC(N2CCN(Cc3ccc(-c4ccc(Cl)cc4)o3)CC2CCO)CC1 (configuration not stated),100,8,92,98,8,102,·,·,·,·,·,·,·
NC(=O)[C@@H]1CCCCNc2c(I)cc([N+](=O)[O-])cc2C(=O)N[C@@H](CCC(=O)O)C(=O)N[C@@H](CO)C(=O)N1,105,12,100,102,18,101,·,·,·,·,·,·,·
COC(=O)c1sccc1NC(=O)c1cc(C)on1,·,·,96,110,44,99,·,-1,100,103,102,100,112
CC(C(=O)c1ccc(-c2ccccc2)cc1)[n+]1cccc(NC(=O)c2ccccc2)c1 (configuration not stated),·,·,·,·,·,·,·,3,106,111,102,108,84
CCc1ccc(NC(=O)CSc2nnc(Cn3c(=O)sc4ccccc43)n2C)cc1,105,27,104,102,16,103,·,·,·,·,·,·,·
COc1ccc(-n2c(SCC(=O)Nc3cc(C)on3)nc3c(c2=O)SCC3)cc1,355,5,117,166*[activator],26,122,122*,0,99,92,97,99,100
